The list is not random: actives were taken first. Their share in the collection is about 6%.
Tau fluor cs: counter-screen for tau fibril formation inhibitors; AID 1463; actives 0.93% (n = 280,000); tau K18 P301L Alexa594 fluorescence, heparin fibrillization; Potency, µM (titrated, usually from 57.7 µM); also: nearly all actives have a fitted effect of over 55% in size
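Human tau K18 P301L (15 uM unlabeled, 0.24 uM Alexa 594-labeled) in 100 mM sodium acetate pH 7 with 20 uM heparin, 6 hr at 37 C. ThT 30 uM added, 1 hr ambient; Alexa 594 FP and total fluorescence read at 555/632 nm.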
Tau fibril FP: inhibitors of human tau fibril formation; Potency, µM (series often up to 57.7 µM), hits mostly inhibitors; actives 0.39% (n = 280,000); K18 P301L tau heparin fibrillization, Alexa594 FP, 6 h; P10636; also: nearly all actives have a fitted effect of over 55% in size
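FP of Alexa 594-tau after heparin (20 uM) induction. Substrate: human K18 P301L, 15 uM unlabeled, 0.24 uM labeled. Buffer 100 mM sodium acetate pH 7. 6 hr, 37 C.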
Tau fibril ThT: tau fibrillization inhibition (ThT binding) | P10636 | recombinant tau K18 P301L (four-repeat tau fragment), heparin-induced fibrillization, ThT fluorescence | Potency, µM (doses to about 57.4 µM), hits mostly inhibitors | actives 2.1% (n = 270,000); also: nearly all actives have a fitted effect of over 55% in size
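Tau K18 P301L fragment (15 uM unlabeled plus 0.24 uM Alexa 594-labeled) in 100 mM sodium acetate pH 7 with compound, fibrillization induced by 20 uM heparin for 6 hr at 37 C. Thioflavin T (30 uM) added, fluorescence read after 1 hr (ex 450, em 510 nm).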
PLK1 PBD inh: blocks phosphopeptide binding to human PLK1 polo-box domain. actives 2.8% (n = 360,000). Potency, µM, hits mostly inhibitors. P53350. Plk1 PBD binding of FITC phosphopeptide, fluorescence polarization; also: series mostly up to about 57 µM; nearly all actives have a fitted effect of over 65% in size
Target sequence (P53350 whole entry, looked up, the tested form may be a part): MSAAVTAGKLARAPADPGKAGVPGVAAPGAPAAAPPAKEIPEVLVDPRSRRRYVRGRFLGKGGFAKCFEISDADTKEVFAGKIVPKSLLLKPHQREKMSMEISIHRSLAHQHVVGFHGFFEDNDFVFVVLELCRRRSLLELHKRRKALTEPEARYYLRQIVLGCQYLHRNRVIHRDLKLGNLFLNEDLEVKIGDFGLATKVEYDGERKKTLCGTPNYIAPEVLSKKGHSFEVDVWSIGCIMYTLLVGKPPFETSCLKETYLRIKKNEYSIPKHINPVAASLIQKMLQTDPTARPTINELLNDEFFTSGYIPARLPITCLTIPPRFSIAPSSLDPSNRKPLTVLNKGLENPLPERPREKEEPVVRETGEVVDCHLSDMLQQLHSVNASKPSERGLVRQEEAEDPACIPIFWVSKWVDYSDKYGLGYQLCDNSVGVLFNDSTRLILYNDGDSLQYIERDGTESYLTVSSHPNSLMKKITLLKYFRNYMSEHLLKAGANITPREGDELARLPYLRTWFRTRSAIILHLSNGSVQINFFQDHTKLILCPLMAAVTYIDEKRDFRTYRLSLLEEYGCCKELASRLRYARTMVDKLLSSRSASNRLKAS
VDR inhibitor: blocks the human vitamin D receptor; AID 504847; VDR-SRC2-3 peptide fluorescence polarization, 2 h; P11473; Potency, µM, actives largely listed as inhibitors; actives 0.93% (n = 400,000)
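Inhibition of the VDR/SRC2-3 peptide interaction is quantified by fluorescence polarization. Compounds (23 nl, pintool) incubate with the reagents for 2 hours at ambient room temperature.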
Sfp PPTase inh: Sfp phosphopantetheinyl transferase inhibition; AID 1490; Biochemical Sfp PPTase activity, qHTS; actives 3.5% (n = 310,000); Potency, µM, actives largely listed as inhibitors; Q9F4F7;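 also: the enzyme is Sfp with the accession as filed and its product quenches rhodamine fluorescence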
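Buffer: 50 mM Hepes-Na pH 7.6, 10 mM MgCl2, 0.01% Nonidet P-40, 0.01% BSA. Enzyme 15 nM, pre-exposed to compound 15 min; substrates then added and fluorescence change tracked over 30 min.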
Hits are given with their value; . = inactive; ? = inconclusive; / = no result given; [ ] = dose if it differs, or a comment. Calls follow the shape of the dose curve; as a rule, active = well fitted curve in the direction sought with a large enough effect; inconclusive = small, poorly fitted or top-dose-only effect, or another doubt; inactive = no such curve, though single readings can be large; an effect the other way counts as inactive or inconclusive.

SMILES | Tau fluor cs | Tau fibril FP | Tau fibril ThT | PLK1 PBD inh | VDR inhibitor | Sfp PPTase inh
COc1ccc(Cl)cc1NC(=O)Cn1ccn(Cc2ccc(C)cc2)c(=O)c1=O | . | . | . | / | . | /
COCCNC(=O)CCCn1c(SCC(=O)Nc2ccc(F)cc2)nc2c(sc3ccccc32)c1=O | . | ? | ? | / | . | /
O=C1NN(c2ccccc2)C(=O)/C1=C\c1ccc2c(c1)OCO2 | / | / | / | 27µM | . | .
Cc1ccc(C)n1-c1sc2c(c1C(=O)O)CCCC2 | . | ? | ? | 16.8µM | . | .
O=c1[nH]c2ccccc2c(O)c1O | . | 7.1µM | 3.2µM | 11µM | 7.1µM | 0.32µM
COCCNC(=O)CSc1nc(-c2ccccc2)[nH]c1-c1ccc(OC)cc1 | . | ? | . | / | . | /
O=C1/C(=C/c2ccccc2)CCc2ccc(Cl)nc21 | / | / | / | . | 50.1µM | /
CN(C)c1ccc(N=Nc2ccc3ncccc3c2)cc1 | / | / | / | . | . | /
CCNC(=S)Nc1ccc(Cl)cc1Cl | . | . | . | . | . | .
O=C(O)c1cc([N+](=O)[O-])ccc1NCc1ccccc1 | . | . | ? | . | . | .
CC(Sc1nnc2n1CCCCC2)C(=O)Nc1ccc(S(N)(=O)=O)cc1 (stereo not given) | / | / | / | . | . | /
Cc1ccc(Cl)cc1NS(=O)(=O)c1ccc(N2CCCCS2(=O)=O)cc1 | . | . | . | / | . | /
CCN(CC)C(=O)C12C(=O)Oc3ccccc3C1C2(C)C(=O)c1ccc(F)cc1 (stereo not given) | . | . | . | . | . | .
Cc1ccc(-n2c(=O)[nH]c3c(C(N)=O)nc(-c4ccc(C)o4)nc32)cc1 | . | . | ? | . | . | 45µM
O=S(=O)(Nc1cc(S(=O)(=O)N2CCOCC2)ccc1NCC1CCCO1)c1ccc(F)cc1 (stereo not given) | / | / | / | . | . | /
CCN1/C(=C/c2ccc3cc(C)ccc3[n+]2CC)Sc2cc(C)c(C)cc21 | ? | ? | 7.1µM | . | . | 25µM
CCc1ccc(O)c(N=Cc2ccccc2O)c1 | . | . | ? | . | . | .
Cn1nccc1/C=C(/C#N)S(=O)(=O)c1ccccc1 | . | . | . | 10.6µM | ? | .
COc1ccccc1CNC(=O)CCC1N=C2c3ccccc3N=C(SCC(N)=O)N2C1=O (stereo not given) | . | . | . | / | . | /
CCOC(=O)CSc1nc2c(c(=O)[nH]c(=O)n2C)n1CCc1ccccc1 | . | . | . | . | . | .
NC(=S)N/N=C/c1coc2ccc(Br)cc2c1=O | . | . | / | . | . | .
CCOC(=O)CSC1=NC(=O)/C(=C/c2ccc(Br)cc2)S1 | . | . | ? | 0.84µM | ? | 56µM
COC(=O)c1ccc(C(NC(=O)OCc2ccccc2)/C(F)=C/[C@@H](C)C(=O)N[C@@H](CO)Cc2ccccc2)cc1 (stereo not given in full) | . | . | . | / | / | .
CC(=O)OCC1=C[C@H]2[C@@H]3C(C)(C)[C@]3(OC(C)=O)C[C@@H](C)[C@]2(O)[C@@H]2C=C(C)C(=O)[C@@]2(O)C1 | / | / | / | / | . | .
c1cc2cn[nH]c2cc1NC1CCCCCC1 | ? | ? | 28µM | ? | . | 45µM
SMILES | Tau fluor cs | Tau fibril FP | Tau fibril ThT | PLK1 PBD inh | VDR inhibitor | Sfp PPTase inh
CCOc1ccc2nc(NC(=O)Nc3cccs3)sc2c1 | 14µM[quencher] | ? | ? | . | . | .
CCc1cccc(C)c1NC(=O)c1cccc(N(C)C)c1 | . | . | ? | . | . | 56µM
COc1ccc(CCN(Cc2cc3ccc(C)cc3n3nnnc23)C(C)=O)cc1OC | . | . | . | 3.36µM | 39.8µM | .
COc1ccc(Nc2nc(S(=O)(=O)c3ccc(C)cc3)c(Cl)s2)cc1 | 10µM[quencher] | . | . | . | . | .
Cc1cc(O)c(C(C)C)cc1NC(=O)Nc1cccc2ccccc12 | 25µM[quencher] | . | ? | . | . | .
Cc1ccc(N(CC(=O)N2CCN(c3cccc(C)c3C)CC2)S(=O)(=O)c2c(C)nn(C)c2C)cc1 | . | . | ? | / | . | /
Cn1cccc1/C=C1\SC(=S)N(NC(=O)c2ccccc2)C1=O | ? | . | 11.2µM | . | . | .
CSc1nccc(NC(=O)c2cccc(Br)c2)n1 | / | / | / | . | . | .
Cc1ccc(NC(=O)c2cc(S(=O)(=O)N3CCC4(CC3)OCCO4)ccc2F)cc1Cl | ? | . | . | / | . | /
COc1cccc2sc3ccc(C#CC4(N)CCCCC4)cc3c(=O)c12 | / | / | / | . | . | 79.4µM
CCN(CC)c1ccc(/C=C2\C(=O)c3ccc(C(=O)O)cc3C2=O)cc1 | . | ? | 2µM | . | . | .
N#C/C(=C\C=C\c1ccccc1[N+](=O)[O-])C(=O)NC1CCCCC1 | . | . | ? | . | . | .
COC(=O)c1cc(S(=O)(=O)N2CCN(c3ccc(C)cc3C)CC2)cn1C | . | . | . | / | . | /
COc1cc(/C=C2\N=C(C)OC2=O)cc(Cl)c1OC(C)=O | / | / | / | . | ? | ?
C/C(=N/OC(=O)c1ccc(C)cc1)c1ccc(N2C(=O)C3CCCCC3C2=O)cc1 (stereo not given) | . | . | . | 30µM | ? | .
O=C(/C=C/c1ccc(-c2ccccc2)o1)c1ccccc1 | . | . | . | . | . | 16µM
CCCCc1nnc(NC(=O)CSc2nc(O)c(Cc3ccccc3)c(=O)[nH]2)s1 | . | . | ? | 27µM | . | .
CC(C)Oc1ccc(C(=O)Nc2ccccc2N2CCCC2)cc1 | . | . | ? | 27µM | . | .
Cn1c(=O)c([N+](=O)[O-])c(NCc2ccccc2Cl)c2ccccc21 | . | . | . | . | . | .
O=C(NC(=S)N(Cc1ccccc1)Cc1ccccc1)C1CCCCC1 | . | . | . | . | . | .
Cc1cccc(C(=O)NCc2ccco2)c1 | / | / | / | . | . | .
COc1ccc([C@H]2CC(=O)C=C(c3cccc(C(F)(F)F)c3)C2)cc1 | / | / | / | 27µM | ? | /
CC(C)(C)OC(=O)NCC1CCN(S(=O)(=O)Cc2ccccc2)CC1 | / | / | / | . | . | .
COc1cc(CN2CC(=O)N(c3cc(Cl)ccc3C)C2=S)cc(OC)c1OC | / | / | / | 15µM | ? | .
COC(=O)N1CCc2c(sc(NC(=O)C3COc4ccccc4O3)c2C(N)=O)C1 (stereo not given) | / | / | / | 11µM | 89µM | /
COc1cc(C(O)c2nc(-c3csc4ccccc34)cs2)ccc1F (stereo not given) | / | / | / | . | / | /
